{"source": "PubChem BioAssay (NCI)", "note": "The panel holds about 83,000 compounds, 20% with a hit somewhere; the sample as a whole holds those more often.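 Values shown are percent growth following 48 h exposure of cells in 96-well plates to a single concentration of compound; below 10 was considered active.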 A number with no mark means an inactive call. Calls of active or inactive are those of the source.", "data": [{"test_system": "SK-MEL-2 melanoma", "assay": "NCI-60 one-dose screen, 48 h (100 = growth as untreated, 0 = no growth, -100 = all killed)", "conditions": "10 µM unless noted", "values": [{"smiles": "CCOC(=O)C1=C(N)Oc2cc(OC)ccc2C1c1ccc(F)c(F)c1", "note": "(configuration not stated)", "growth": "11.8%"}, {"smiles": "Cc1c(Cl)ccc2c(C(=O)Cl)cc(-c3ccccc3)nc12", "growth": "106%"}, {"smiles": "CCCCCCCCCCCCCCCC(=O)NS(=O)(=O)OC[C@H]1O[C@@H](n2cnc3c(N)ncnc32)[C@H](O)[C@@H]1O", "growth": "-24.7% (active)"}, {"smiles": "COc1ccc(-c2nnc(NC(=O)CN3CCN(c4cc5c(cc4F)c(=O)c(C(=O)O)cn5C4CC4)CC3)s2)cc1OC", "growth": "102%"}, {"smiles": "O=S(=O)(CCN1CCOCC1)Nc1cc(-c2ccc3ncnc(Nc4ccc(F)c(Cl)c4)c3c2)cnc1Cl", "growth": "2.26% (active)"}, {"smiles": "C[C@]12O[C@H]1[C@H](O)c1c(cc(O)c3c1C(=O)c1cccc(O)c1-3)C2=O", "growth": "99.3%"}, {"smiles": "COc1ccc(OCC(O)CN2CCN(c3ccc(Cl)cc3)CC2)cc1", "note": "(configuration not stated)", "growth": "135%"}, {"smiles": "COc1ccc2c(c1)O/C(=C/c1ccc(OCC(=O)Nc3ccc(S(N)(=O)=O)cc3)cc1)C2=O", "growth": "97.7%"}, {"smiles": "O=C1COc2ccccc2C(=O)N1CCCCN1CCCCC1", "growth": "95.4%"}, {"smiles": "CCn1c(SCC(=O)c2ccc(Br)cc2)nnc1-c1cc2c([nH]c3ccccc32)c(-c2cccc(O)c2)n1", "growth": "69.9%"}, {"smiles": "CC(C)CNCC(O)COc1ccc(C(C)(C)c2ccc(OCC(O)CNCC(C)C)cc2)cc1", "note": "(configuration not stated)", "growth": "-6.06% (active)"}, {"smiles": "CC[C@H]1[C@@H]2C=C[C@@H]3[C@H]4C/C=C\\C(=O)NCCC[C@@H]5NC(=O)/C(=C(O)/C=C/[C@@H]4C[C@@H]3[C@H]2C[C@H]1C)C5=O", "growth": "46%"}, {"smiles": "Cc1cc(-c2ccccc2)nc2ccccc12", "growth": "109%"}, {"smiles": "CCn1c(SC)nnc1-c1cc2c([nH]c3ccccc32)c(-c2cccc(O)c2)n1", "growth": "15.6%"}, {"smiles": "O=C(O)c1ccc(-c2nn(-c3ccc(C(=O)O)cc3)cc2/C=N/Nc2c(F)c(F)cc(F)c2F)cc1", "growth": "99.1%"}, {"smiles": "CCN(CC)CCNCC(O)Cc1ccc(OC)cc1", "note": "(configuration not stated)", "growth": "96.4%"}, {"smiles": "Nc1ncnc2c1ncn2C1OC(COC(c2ccccc2)(c2ccccc2)c2ccccc2)C(O)C1O", "note": "(configuration not stated)", "growth": "87.7%"}, {"smiles": "O=C(Nc1cccc(-n2ccc3c(NC(=O)c4ccccc4)nccc32)c1)c1cc(N2CCOCC2)cc(C(F)(F)F)c1", "growth": "-4.8% (active)"}, {"smiles": "Nn1c(CN2CCN(c3cc4c(cc3F)c(=O)c(C(=O)O)cn4C3CC3)CC2)n[nH]c1=S", "growth": "95.9%"}, {"smiles": "CCOC(=O)c1[nH]c(-c2ccc(Cl)cc2)cc1-c1cccnc1", "growth": "39.5%"}, {"smiles": "O=c1c2ccccc2[nH]n1Cc1ccc2c(c1)OCO2", "growth": "104%"}, {"smiles": "Cc1ncc(CO)c(C(=O)O)c1O", "growth": "89.7%"}, {"smiles": "CCN(CC)CCN1C(=O)c2c(c3c4ccccc4[nH]c3c3[nH]c4ccccc4c23)C1=O", "growth": "101%"}, {"smiles": "C=CCn1c(SCC(=O)Nc2ccc(C(=O)/C=C/c3cc(OC)c(OC)c(OC)c3)cc2)nnc1-c1ccc(OC)cc1", "growth": "15.1%"}]}, {"test_system": "EKVX NSCLC", "assay": "NCI-60 one-dose screen, 48 h (100 = growth as untreated, 0 = no growth, -100 = all killed)", "conditions": "10 µM unless noted", "values": [{"smiles": "O=C(Nc1ccc(-n2ccc3c(NC(=O)c4ccccc4)ncnc32)cc1)c1ccc(Cl)c(C(F)(F)F)c1", "growth": "47.7%"}, {"smiles": "CC12CCC3C(CCC4CC(O)CCC43C)C1C/C(=C/O)C(=O)O2", "note": "(configuration not stated)", "growth": "104%"}, {"smiles": "O=C1/C(=C/c2cccc3cnccc23)Cc2cc(F)ccc21", "growth": "91.2%"}, {"smiles": "CCc1c(C)c2cc(-n3c(-c4ccc(OC)cc4)csc3=N)c(O)c(C)c2oc1=O", "growth": "19.4%"}, {"smiles": "O=C(NCCNc1nccc(-c2c(-c3cccc(O)c3)nc3sccn23)n1)c1ccccc1O", "growth": "66.8%"}, {"smiles": "NC(CCCC(N)C(=O)c1ccccc1)C(=O)O", "note": "(configuration not stated)", "growth": "101%"}, {"smiles": "COc1ccc(-c2nnc(SCC(=O)N3CCN(c4cc5c(cc4F)c(=O)c(C(=O)O)cn5C4CC4)CC3)o2)cc1OC", "growth": "102%"}, {"smiles": "CC(C)(C)C(=O)/C=c1/[nH]c(=O)/c(=C/c2ccccc2O)s1", "growth": "61.1%"}, {"smiles": "O=C1c2ccccc2OC=C(c2ccccc2)N1CCCCN1CCCCC1", "growth": "39.5%"}, {"smiles": "CNCCCOc1c(Br)cc(CCNC(=O)/C(Cc2cc(Br)c(OC)c(Br)c2)=N/O)cc1Br", "growth": "26.3%"}, {"smiles": "COc1ccc(-c2nnc(SCC(=O)Nc3ccc(C(=O)/C=C/c4ccc(OC)c(OC)c4)cc3)o2)cc1", "growth": "90%"}, {"smiles": "COc1cc(-c2nc(SCC(=O)Nc3ccc(C(C)=O)cc3)[nH]c(=O)c2C#N)cc(OC)c1OC", "growth": "33.8%"}, {"smiles": "O=C1OC(N(Cc2ccc(Cl)cc2)c2ccccc2)c2ccccc21", "note": "(configuration not stated)", "growth": "102%"}, {"smiles": "O=C(NNC(=O)c1ccc([N+](=O)[O-])cc1)c1ccc([N+](=O)[O-])cc1", "growth": "93.7%"}, {"smiles": "CCOC(=O)C1=C(N)Oc2cc(OC)ccc2C1c1ccc(F)c(F)c1", "note": "(configuration not stated)", "growth": "40.1%"}, {"smiles": "Cc1c(Cl)ccc2c(C(=O)Cl)cc(-c3ccccc3)nc12", "growth": "95.6%"}, {"smiles": "CCCCCCCCCCCCCCCC(=O)NS(=O)(=O)OC[C@H]1O[C@@H](n2cnc3c(N)ncnc32)[C@H](O)[C@@H]1O", "growth": "-8.18% (active)"}, {"smiles": "COc1ccc(-c2nnc(NC(=O)CN3CCN(c4cc5c(cc4F)c(=O)c(C(=O)O)cn5C4CC4)CC3)s2)cc1OC", "growth": "108%"}, {"smiles": "O=S(=O)(CCN1CCOCC1)Nc1cc(-c2ccc3ncnc(Nc4ccc(F)c(Cl)c4)c3c2)cnc1Cl", "growth": "7.72% (active)"}, {"smiles": "C[C@]12O[C@H]1[C@H](O)c1c(cc(O)c3c1C(=O)c1cccc(O)c1-3)C2=O", "growth": "97.8%"}, {"smiles": "COc1ccc(OCC(O)CN2CCN(c3ccc(Cl)cc3)CC2)cc1", "note": "(configuration not stated)", "growth": "97.4%"}, {"smiles": "COc1ccc2c(c1)O/C(=C/c1ccc(OCC(=O)Nc3ccc(S(N)(=O)=O)cc3)cc1)C2=O", "growth": "97.5%"}, {"smiles": "O=C1COc2ccccc2C(=O)N1CCCCN1CCCCC1", "growth": "98.5%"}, {"smiles": "CCn1c(SCC(=O)c2ccc(Br)cc2)nnc1-c1cc2c([nH]c3ccccc32)c(-c2cccc(O)c2)n1", "growth": "67.2%"}, {"smiles": "CC(C)CNCC(O)COc1ccc(C(C)(C)c2ccc(OCC(O)CNCC(C)C)cc2)cc1", "note": "(configuration not stated)", "growth": "69.4%"}, {"smiles": "CC[C@H]1[C@@H]2C=C[C@@H]3[C@H]4C/C=C\\C(=O)NCCC[C@@H]5NC(=O)/C(=C(O)/C=C/[C@@H]4C[C@@H]3[C@H]2C[C@H]1C)C5=O", "growth": "15.3%"}, {"smiles": "Cc1cc(-c2ccccc2)nc2ccccc12", "growth": "81.1%"}, {"smiles": "CCn1c(SC)nnc1-c1cc2c([nH]c3ccccc32)c(-c2cccc(O)c2)n1", "growth": "21.6%"}, {"smiles": "O=C(O)c1ccc(-c2nn(-c3ccc(C(=O)O)cc3)cc2/C=N/Nc2c(F)c(F)cc(F)c2F)cc1", "growth": "103%"}, {"smiles": "CCN(CC)CCNCC(O)Cc1ccc(OC)cc1", "note": "(configuration not stated)", "growth": "105%"}, {"smiles": "Nc1ncnc2c1ncn2C1OC(COC(c2ccccc2)(c2ccccc2)c2ccccc2)C(O)C1O", "note": "(configuration not stated)", "growth": "91.6%"}, {"smiles": "O=C(Nc1cccc(-n2ccc3c(NC(=O)c4ccccc4)nccc32)c1)c1cc(N2CCOCC2)cc(C(F)(F)F)c1", "growth": "36.8%"}, {"smiles": "Nn1c(CN2CCN(c3cc4c(cc3F)c(=O)c(C(=O)O)cn4C3CC3)CC2)n[nH]c1=S", "growth": "102%"}, {"smiles": "CCOC(=O)c1[nH]c(-c2ccc(Cl)cc2)cc1-c1cccnc1", "growth": "24.3%"}, {"smiles": "O=c1c2ccccc2[nH]n1Cc1ccc2c(c1)OCO2", "growth": "105%"}, {"smiles": "Cc1ncc(CO)c(C(=O)O)c1O", "growth": "101%"}, {"smiles": "CCN(CC)CCN1C(=O)c2c(c3c4ccccc4[nH]c3c3[nH]c4ccccc4c23)C1=O", "growth": "80.3%"}, {"smiles": "C=CCn1c(SCC(=O)Nc2ccc(C(=O)/C=C/c3cc(OC)c(OC)c(OC)c3)cc2)nnc1-c1ccc(OC)cc1", "growth": "14.1%"}]}]}
